From PubChem BioAssay
Several values for one entry are separate records, joined by “and”; a condition that tells them apart may be missing. Identical values can stand only once. Records with an inconclusive call do not appear. Activity calls are given as the source filed them. Unless noted, cut-off not given; nearly all actives show AC50 up to about 26 µM.

Columns and labels:
[1] = growth inhibition of DIPG glioma cells, dose response, cell-based, SU-DIPG-XVII, MIPE5.0, CellTiter-Glo, qHTS (AID 1347060); conditions: SU-DIPG-XVII viability, CellTiter-Glo ATP luminescence;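 on AC50: cells exposed to compound for 48 hours before viability readout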
[2] = growth inhibition of DIPG glioma cells, dose response, cell-based, SU-DIPG-XIII, MIPE4.0, CellTiter-Glo, qHTS (AID 1347061; cut-off not given, nearly all actives have AC50 up to about 37 µM;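 further: cells exposed to compound for 48 hours before readout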); conditions: SU-DIPG-XIII viability, CellTiter-Glo ATP luminescence
[3] = growth inhibition of DIPG glioma cells, dose response, cell-based, JHH-DIPG-1, MIPE4.0, CellTiter-Glo, qHTS (AID 1347062; cut-off not given, nearly all actives have AC50 up to about 27 µM;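 on AC50: cells exposed to compound for two days before readout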); conditions: JHH-DIPG-1 viability, CellTiter-Glo ATP luminescence
[4] = growth inhibition of DIPG glioma cells, dose response, cell-based, SU-DIPG-IV, MIPE4.0, CellTiter-Glo, qHTS (AID 1347063; cut-off not given, nearly all actives have AC50 up to about 30 µM;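 further: compound exposure lasted 48 hours before the viability readout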); conditions: SU-DIPG-IV viability, CellTiter-Glo ATP luminescence
[5] = growth inhibition of DIPG glioma cells, dose response, cell-based, SU-DIPG-XIII, MIPE5.0, CellTiter-Glo, qHTS (AID 1347064; cut-off not given, nearly all actives have AC50 up to about 23 µM); conditions: SU-DIPG-XIII viability, CellTiter-Glo ATP luminescence
[6] = viability loss in pontine glioma line – cell-based, SU-DIPG-XXV, MIPE5.0, CellTiter-Glo, qHTS, dose response (AID 1347065); conditions: CellTiter-Glo ATP luminescence;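 further: cells exposed to compound for 48 hours before ATP readout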
[7] = SU-DIPG-VI glioma cell viability, MIPE4.0 library, CellTiter-Glo luminescence, qHTS (AID 1347066; cut-off not given, nearly all actives have AC50 up to about 30 µM;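 further: cells exposed to compound for 48 hours before readout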); conditions: CellTiter-Glo ATP luminescence
[8] = JHH-DIPG-1 glioma cell viability, MIPE5.0 library, CellTiter-Glo luminescence, qHTS (AID 1347067); conditions: JHH-DIPG-1 glioma viability, CellTiter-Glo ATP luminescence;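 further: cells exposed to compound for 48 hours before readout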
[9] = SU-DIPG-XXV glioma cell viability, MIPE5.0 library, qHTS (AID 1347068; cut-off not given, nearly all actives have IC50 up to about 30 µM)
[10] = sensitizers of A549 cells to miR-34 induction, primary screen, imaging, A549 dox-inducible miR-34, nuclei and caspase counts (AID 1347080;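 active means compounds whose cell count with miR-34 switched on is under 0.7 times the count with it off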); conditions: A549 miR-34 inducible, Hoechst nuclei count, 48 h
[11] = survival rescue of mitochondrial mutant cells in low glucose, primary screen, MELAS cybrids, Rieske KO mouse fibroblasts, CellTiter-Glo (AID 1508586;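 active means mean z-score across replicates of 1.96 or higher in either the MELAS or the Rieske mutant cell line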;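 further: z relative to plate mean and SD of compound and empty wells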)
[12] = circadian clock period modulators, cell-based, LOPAC library, luminescence reporter (AID 2774; call rule not given here;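 further: values are relative to mean of DMSO wells on each plate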); conditions: circadian reporter cells, at 7 µM, actives lie on both sides
[13] = system: Hepatitis C virus NS3 helicase; test: HCV NS3 helicase inhibitors, primary screen, biochemical, fluorescence polarization, LOPAC1280 library (AID 687035; in the data active means inhibition above about 37%); conditions: Purified HCV NS3 helicase, Cy5-dT15 ssDNA binding fluorescence polarization; stronger effect = higher value; concentration not given here
[14] = Cy5 fluorescence quenching or enhancement artefacts, artefact control for HCV NS3 helicase inhibitor project, biochemical, LOPAC1280 (AID 687037; call rule not given here); conditions: Cy5-DNA-NS3h complex fluorescence interference counterscreen
[15] = system: Aerobactin synthetase IucA (Klebsiella pneumoniae, hypervirulent); test: IucA enzyme inhibition, biochemical, LOPAC library, absorbance readout (AID 1346212; call rule not given here;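 further: 100% = no compound wells and 0% = no enzyme wells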); conditions: IucA enzyme assay, absorbance (OD) readout; stronger effect = lower value;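 tested at 8 µM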
[16] = hESC survival regulators, cell-based (AID 493140; call rule not given here;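 further: cells exposed to compounds for four days before counting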); conditions: human embryonic stem cell survival screen; stronger effect = higher value
[17] = liver-stage malaria parasite growth inhibition, primary screen, cell-based, HepG2, luciferase luminescence, HepG2 viability (AID 624349; in the data active means parasite load remaining mostly below about 12%, no sharp cut-off; inactive means mostly above about 10%;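 further: 100% = mean of DMSO negative control wells on the same plate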); conditions: P. berghei liver stage in HepG2, luciferase luminescence, concentration not given here; parasite load remaining: stronger effect = lower value; viability: measured here: HepG2 viability without parasites
[18] = kinase inhibitors against Plasmodium liver-stage infection, cell-based, known kinase inhibitor set, luminescence, hepatoma host viability (AID 624392; call rule not given here;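 further: infected cells incubated roughly two days before readout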); conditions: Plasmodium liver stage in hepatoma cells, luciferase luminescence, concentration not given here; liver cell % of control: measured here: host liver cell viability; parasite % of control: stronger effect = lower value
[19] = modifiers of HSF1 nuclear foci, imaging, Selleck Cancer Library (AID 1347162; in the data active means plate-normalised HSF1 focus index below about 0.46); conditions: human cells, at 10 µM; SSMD: measured here: HSF1 foci SSMD mean; cell count: measured here: cell number; plate-normalised HSF1 focus index: stronger effect = lower value
[20] = stronger effect = lower value, cell number ratio, induced over uninduced
[21] = measured here: relative caspase fold change +Dox/-Dox
[22] = measured here: total cells with miR-34 induction, stronger effect = lower value
[23] = measured here: total cells without miR-34 induction
[24] = MELAS cybrid survival, CellTiter-Glo 48 h, stronger effect = higher value
[25] = Rieske KO mouse fibroblast survival, CellTiter-Glo 72 h

CC1(C)CC(O)CC(C)(C)N1O
inactive: outcome [1] | outcome [2] | outcome [3] | outcome [4] | outcome [5] | outcome [6] | outcome [7] | outcome [8] | outcome [9] | fold change [10, 20] 0.97 | z-score [11, 24] -0.227
-0.223: z-score [11, 25]
7440: cell count [10, 22]
0.416: fold change [10, 21]
7670: cell count [10, 23]

O=C(O)c1cc[c]([Hg][Cl])cc1
active: remaining activity [15] -1.2%
inactive: period change [12] 0.155 h | inhibition [13] -5% | fluorescence ratio (interference) [14] 1

N[C@@H](CCl)C(=O)O
inactive: period change [12] 0.125 h | inhibition [13] -3% | fluorescence ratio (interference) [14] 1 | remaining activity [15] 104%

C=C[C@H]1CN2CCC1C[C@@H]2[C@@H](O)c1ccnc2ccccc12 (stereo not given in full)
active: AC50 [2] 20.9 µM | AC50 [7] 20.9 µM
inactive: survival [16] 1.25 | parasite load remaining [17] 79% | outcome [1] | outcome [3] | outcome [5] | outcome [6] | outcome [8] | outcome [9]
73.5%: viability [17]

N=C1NC(=O)N2CC12 (stereo not given)
active: AC50 [3] 2.09 µM
inactive: outcome [1] | outcome [2] | outcome [5] | outcome [6] | outcome [8] | outcome [9]

C[C@]12CC[C@@H]3c4ccc(OC(=O)N(CCCl)CCCl)cc4CC[C@H]3[C@@H]1CC[C@@H]2OP(=O)(O)O
inactive: outcome [1] | outcome [2] | outcome [3] | outcome [4] | outcome [5] | outcome [6] | outcome [7] | outcome [8] | outcome [9]

Cc1ccccc1-n1c(Cn2cnc3c(N)ncnc32)nc2cccc(C)c2c1=O
inactive: parasite % of control [18] 49.6% and 56.6% and 61.4% | outcome [1] | outcome [5] | outcome [6] | outcome [8] | outcome [9] | plate-normalised HSF1 focus index [19] 1.12
6650: cell count [19]
active: AC50 [2] 4.18 µM | AC50 [3] 1.32 µM | AC50 [4] 0.105 µM | AC50 [7] 0.743 µM
91.8% and 81.8% and 99.4%: liver cell % of control [18]
2.3: SSMD [19]

O=C(O)CNC(=O)c1c(O)c2ccccc2n(Cc2ccccc2)c1=O
8330: cell count [10, 22]
-0.159: z-score [11, 25]
0.358: fold change [10, 21]
inactive: outcome [1] | outcome [2] | outcome [3] | outcome [4] | outcome [5] | outcome [6] | outcome [7] | outcome [8] | outcome [9] | fold change [10, 20] 1.05 | z-score [11, 24] -0.124
7930: cell count [10, 23]

C[C@]12COC(=O)C[C@@H]1CC[C@@H]1[C@@H]2CC[C@@]2(C)[C@H]1CC[C@]2(C)O
0.228: z-score [11, 25]
inactive: outcome [1] | outcome [2] | outcome [3] | outcome [4] | outcome [5] | outcome [7] | outcome [8] | outcome [9] | z-score [11, 24] 0.293

Cc1ccccc1-n1c(Cn2ncc3c(N)ncnc32)nc2cccc(C)c2c1=O
8570: cell count [10, 22]
0.968: fold change [10, 21]
9490: cell count [10, 23]
inactive: outcome [1] | outcome [2] | outcome [5] | outcome [6] | outcome [8] | outcome [9] | fold change [10, 20] 0.903 | z-score [11, 24] -0.332
0.957: z-score [11, 25]

CN[C@@H]1Cc2cccc3[nH]c(=O)n(c23)C1
inactive: outcome [1] | outcome [2] | outcome [3] | outcome [5] | outcome [6] | outcome [7] | outcome [8] | outcome [9]

C[Se]C[C@H](N)C(=O)O
inactive: period change [12] -0.13 h | inhibition [13] -5% | fluorescence ratio (interference) [14] 1 | remaining activity [15] 106%

C[C@]12CC[C@H]3[C@@H](CCC4=CC(=O)CC[C@@]43C)[C@@H]1CC[C@@H]2OC(=O)CCC1CCCC1
inactive: outcome [1] | outcome [3] | outcome [4] | outcome [5] | outcome [7] | outcome [9]
active: AC50 [2] 23.5 µM

C/C(=C\c1csc(C)n1)[C@@H]1C[C@@H]2O[C@@H]2CCC[C@H](C)[C@H](O)[C@@H](C)C(=O)C(C)(C)[C@@H](O)CC(=O)O1
active: AC50 [1] 0.00662 µM | AC50 [6] 0.00934 µM
inactive: outcome [2] | outcome [5] | outcome [7]

C/C1=C/C[C@@H](/C(C)=C/c2csc(C)n2)OC(=O)C[C@H](O)C(C)(C)C(=O)[C@H](C)[C@@H](O)[C@@H](C)CCC1
active: AC50 [1] 0.00296 µM | AC50 [6] 0.00417 µM

CN1[C@@H]2CC(O)C[C@H]1[C@@H]1O[C@@H]12 (stereo not given in full)
9240 and 10200: cell count [10, 23]
8400 and 9480: cell count [10, 22]
inactive: outcome [1] | outcome [5] | outcome [6] | outcome [8] | outcome [9] | fold change [10, 20] 0.909 and 0.934 | z-score [11, 24] -0.234 and -0.344
-0.606 and 0.658: z-score [11, 25]
active: AC50 [4] 16.6 µM | AC50 [7] 16.6 µM
0.912 and 0.808: fold change [10, 21]
